Hits are enriched below; roughly 10% of the tested compounds scored in any of these assays.
Pf growth 48h – Primary qHTS for delayed death inhibitors of the malarial parasite plastid, 48 hour incubation; 310,000 compounds, 5.9% hits; AID 504832, 2011; Potency, µM (top dose mostly 28.7 µM), without a hit: at the top dose activity change, negative = inhibition, actives largely listed as inhibitors; P. falciparum luciferase growth in erythrocytes, 48 h; further: on the % scale 0 is the no-effect control and ±100 the full control effect
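Read-out is firefly luciferase luminescence from an integrated reporter in P. falciparum, so falling signal marks reduced parasite growth. Infected erythrocytes were at 2% hematocrit and 0.1% parasitemia (final) in Albumax-supplemented RPMI 1640.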
Pf growth 96h – Primary qHTS for delayed death inhibitors of the malarial parasite plastid, 96 hour incubation. P. falciparum luciferase reporter growth, 96 h. AID 504834, 2011. Potency, µM (series often up to 28.7 µM), without a hit: top-dose activity change, negative = inhibition, actives largely listed as inhibitors. 320,000 compounds, 6.9% hits; further: on the % scale 0 is the no-effect control and ±100 the full control effect
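Plates of compound plus infected erythrocytes (2% hematocrit, 0.05% parasitemia final) incubate 96 hours, 37 C, 5% CO2. Detection reagent added; reduced luminescence from the parasites' luciferase reporter flags inhibition.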
SARS PLpro yeast – qHTS of Yeast-based Assay for SARS-CoV PLP. S. cerevisiae expressing SARS-CoV PLpro, growth rescue. Potency, µM (highest dose often 32.9 µM), without a hit: at the top dose activity, positive = growth rescue, hits mostly activators. 330,000 compounds, 0.19% hits. AID 485353, 2010; calls by dose curve; further: 0% is about no effect; nearly all actives have a fitted effect of over 55% in size
NS1 function inh – qHTS Assay for Inhibitors of Influenza NS1 Protein Function; 270,000 compounds, 0.4% hits; Potency, µM (doses to about 46.1 µM), for the others: at the highest dose activity, positive = more growth; AID 2326, 2010; calls by dose curve; further: actives are rising curves; nearly all actives have a fitted effect of over 50% in size
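Read-out: OD600 growth recovery of NS1-expressing budding yeast. Cells grown overnight at 30C in -URA glucose medium, washed, resuspended and diluted 1:100 in 2% galactose assay medium, pH 6.0. Same strain lacking NS1 served as positive control.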
* marks the source's active call; other numbers are inactive results; i = inactive; u = inconclusive; x = no result given; [ ] = another dose, or the depositor's remark. Unless noted, the call rests on the fitted dose curve; in most records, active means well fitted inhibition curve with a large enough effect; inconclusive means small, poorly fitted or top-dose-only effect, or another doubt; inactive means no such curve, though single readings can be large or run the other way. Potency means the concentration at half of the fitted maximal effect.

SMILES | Pf growth 48h | Pf growth 96h | SARS PLpro yeast | NS1 function inh
FC(F)(F)c1ccccc1NC(=S)Nc1ccccc1 | 7% | 1.5µM* | -3% | 0%
CCc1ccc(-c2cc(C)no2)cc1S(=O)(=O)N1CCN(c2ccc(F)cc2)CC1 | 13µM* | u | 2% | 13%
O=C(COc1ccc(Br)cc1CO)Nc1ccc(S(=O)(=O)N2CCCC2)cc1 | 9.3µM* | u | 4% | x
Cc1cc(S(=O)(=O)NCc2ccc(S(N)(=O)=O)cc2)c(C)s1 | -6% | u | -2% | 5%
Cc1ccc(N2CC(C(=O)Nc3nnc(SCc4cccnc4)s3)CC2=O)cc1 (stereo unspecified) | 9% | 0% | u | 1%
Cc1ccc2cc(CN(Cc3ccco3)C(=O)NC3CCCCC3)c(=O)[nH]c2c1C | 12µM* | -14% | -14% | 0%
CCCCCN(C(=O)CCC(=O)OCC(=O)c1c(C)cc(C)cc1C)c1c(N)n(CCCC)c(=O)[nH]c1=O | u | 1% | -1% | x
O=C(N/N=C/c1ccc(OCc2ccc(F)cc2)cc1)c1ccccc1 | 1.2µM* | -5% | -8% | x
O=C(NCCNc1ccc([N+](=O)[O-])cc1C(F)(F)F)c1ccccc1 | u | 13µM* | 13% | -43%
O=C1CCCc2nc(N3CCN(C(=O)c4ccco4)CC3)ncc21 | 126% | 9.3µM* | -7% | 14%
C=CCn1c(SCc2ccccc2F)nc2cc(C(=O)O)ccc2c1=O | 0% | 9% | -1% | 9%
CC(C)(c1ccccc1)c1ccc(OCC(O)CNC2CCN(Cc3ccccc3)CC2)cc1 (stereo unspecified) | 3.3µM* | 2.1µM* | -12% | x
CCCC[C@]12Cc3c(ccc4ccccc34)C(O1)C1=C(O2)C(=O)c2ccccc2C1=O | 1.5µM* | 36%[5.75 µM] | -5%[6.58 µM] | u
CC1=NN(c2ccccc2)C(=O)/C1=C\c1cc(C)n(C)c1C | u | 9.3µM* | 4% | -4%
COc1ccc2oc(C(=O)OCC(=O)NCc3ccccc3OC)c(C)c2c1 | -1% | -8% | 0% | x
CCOc1ccc2nc(NC(=O)C3CCCN(S(=O)(=O)c4cccc5nonc45)C3)sc2c1 (stereo unspecified) | x | u | -1% | 10%
COc1ccc2c(=O)c3c(=O)n(Cc4ccco4)c(-c4cc(OC)c(OC)c(OC)c4)nc3oc2c1 | 1.9µM* | 1.7µM* | -32% | 2%
O=c1[nH]c(Cc2ccccc2)nc2ccccc12 | 8% | 11% | 0% | 4%
C/C(=N\NC(=O)c1cc2ccccc2cc1O)c1ccccn1 | 3.7µM* | 10% | 1% | -14%
CCC1CCCCN1S(=O)(=O)c1ccc(C(=O)Nc2nnc(C3CC3)o2)cc1 (stereo unspecified) | 13µM* | u | 13% | -53%
COc1ccccc1CCNC(=O)CN1C(=O)c2ccccc2S1(=O)=O | -9% | 28% | 1% | x
COc1ccccc1N1CCN(C(=O)Cc2c(C(=O)O)[nH]c3ccc(Cl)cc23)CC1 | 10µM* | i | 0% | x
O=C(O)Cn1c(=O)c(F)cn(C2CCCO2)c1=O (stereo unspecified) | 17% | 24% | 3% | 0%
COc1ccc(CN(C)C(=O)CCc2ccc(S(=O)(=O)N3CCCCCC3)cc2)c(OC)c1 | 13µM* | u | -1% | x
COc1ccc(Cn2c(SCc3cc(C)ccc3C)nc3cc(OC)c(OC)cc3c2=N)cc1 | 1.7µM* | u | 5% | -30%
SMILES | Pf growth 48h | Pf growth 96h | SARS PLpro yeast | NS1 function inh
CS(=O)(=O)N1CCCC(C(=O)NCc2cccs2)C1 (stereo unspecified) | -4% | 5.9µM* | 5% | -4%
Cc1ccccc1-c1nc(CN2CCC(C(=O)O)CC2)c(C)o1 | x | u | 4% | -3%
S=c1[nH]nc(C2CCCCC2)n1/N=C/c1cccc(Cl)c1Cl | -21% | -1% | -4% | 4%
Cc1ccn2c(=O)c(NC(=O)c3cccs3)c(C)nc2c1 | 2% | 7% | -2% | x
Cc1cc(OCC(=O)N2C[C@H]3C[C@@H](C2)c2cccc(=O)n2C3)c2c(C)c(C)c(=O)oc2c1 | 1% | -11% | -4% | 2%
COc1ccc(CCNC(=S)N2CCN(S(=O)(=O)c3ccccc3)CC2)cc1 | 10µM* | u | 6% | x
O=C(COC(=O)c1ccccc1[N+](=O)[O-])NCCCc1ccccc1 | 12% | 28% | 1% | -4%
CC(OC(=O)Cn1[nH]c(=O)c2ccccc2c1=O)C(=O)Nc1ccc(Cl)cn1 (stereo unspecified) | 27% | 42% | -1% | x
C=CCC1(/C=N/O)CCOC(C)(C)C1 (stereo unspecified) | 7% | 34% | 0% | 1%
CCN(CC)CCC(=O)Nc1ccc2c(c1)N(C(=O)CN(CC)CC)c1ccccc1CC2 | 10µM* | u | -3% | 10%
COc1ccccc1N1CCN(C(=O)c2ccc(Cn3c(=O)[nH]c4ccsc4c3=O)cc2)CC1 | u | u | -1% | -6%
COc1cc(/C=N/NC(=O)c2cc(-c3ccccc3)nc3ccccc23)cc(OC)c1O | 54% | u | 3% | 0%
CCN(C(=O)c1cc2c(s1)-c1ccccc1S(=O)(=O)C2)c1cc(OC)ccc1OC | 9.3µM* | u | 4% | 13%
O=C(CSc1n[nH]c(-c2ccccc2Cl)n1)NC1CCCCC1 | -25% | 72% | 1% | 6%
Cc1ccc(S(=O)(=O)N2CCN(C(=O)C(Cc3ccccc3)NC(=O)c3ccccc3)CC2)cc1 (stereo unspecified) | u | 8.3µM* | -8% | x
COc1ccc(C(c2nnnn2C2CCCC2)N2CCc3ccccc3C2)cc1OC (stereo unspecified) | 3.7µM* | 35% | -7% | -32%
Cc1ccc(Sc2ncccc2C(=O)N(C)Cc2cccs2)c(C)c1 | u | u | -9% | -53%
O=C(Nc1ccc(N2CCCC2)cc1)c1ccc(Br)cc1 | 13µM* | 0% | 5% | 22%
NS(=O)(=O)c1ccc(CCNc2nc(CN3CCCCC3)nc3sc4c(c23)CCC4)cc1 | 12µM* | 6.6µM* | 2% | -6%
CCOc1ccc(NC(=O)CSc2nnc(C)n2C2CC2)cc1S(=O)(=O)N1CCCC1 | u | u | 0% | x
COc1ccc(C(=O)C2CCCN(Cc3cn(C)nc3-c3ccccc3)C2)cc1F (stereo unspecified) | u | 9.3µM* | -1% | 1%
CCn1cc(C(=O)NCCC(C)C)c(=O)c2cc(F)c(N3CCN(C(=O)c4ccco4)CC3)cc21 | u | 2.3µM* | 3% | 20%
Cc1c(NC(=O)CCCCCN2C(=O)C3C4C=CC(C4)C3C2=O)c(=O)n(-c2ccccc2)n1C (stereo unspecified) | 14% | 9.3µM* | -1% | 18%
COc1cc([C@H]2[C@@H]3CCCC[C@]3(O)CCN2Cc2ccccc2F)ccc1O | u | 12µM* | 6% | 7%
C(=N\Nc1nc2ccccc2[nH]1)/c1cccc2cccnc12 | 1.7µM* | 1.7µM* | -4% | -53%
COCCN(Cc1ccccc1)C(=O)c1cc(S(=O)(=O)N2CCCCCC2)ccc1OC | u | u | 2% | x
COc1ccc(N(CCCN2C(=O)c3cccc4cccc(c34)C2=O)C(=O)c2cccs2)cc1 | -13% | u | u | 12%
COC(=O)c1cc2ccccc2c(-c2c(OC)c(C(=O)OC)cc3ccccc23)c1OC | u | 12µM* | -22% | -32%

Bioassay records as filed in PubChem BioAssay.
